Measured potencies and affinities stand elsewhere.

The nature of the test: loss of vesicle association with mouse CD8+ T cells – mouse 2C CD8+ T cells, flow cytometry, dose response (AID 485284).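 Also: drosophila derived vesicles carrying Ld MHC with QL9 peptide plus B7-1 and ICAM-1; vesicle binding seen as anti-B7-1 PE fluorescence on CD8 gated cells.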 As to conditions: 2C mouse CD8+ T cell-exosome binding; at 45 µM (top of the series). (A flow cytometer gives signals particle by particle.)
On to `COc1ccc([C@H]2CC(=O)C=C(/C=C/c3ccccc3)C2)cc1`, for which the binding remaining, % of control amounted to 52.1%.

With `Cc1cccc(C(=O)OCC(=O)NN2C(=O)NC3(CCC(C)CC3)C2=O)c1O` (centres undefined), the binding remaining, % of control was determined as 209%. The figure for `CSCCC(NC(=O)c1ccc(=O)n(C)n1)c1nc2ccccc2[nH]1` (centres undefined) is 149%. The figure for `CCCNC(=O)NC(=O)CN1C(=O)NC(C)(c2ccc(C)cc2)C1=O` (centres undefined) is 160%. Take `O=C(/C=C/c1ccccc1Cl)NCCc1ccccc1`: the binding remaining, % of control is 116%. The figure for `Cc1cc(C)n(C(=O)c2sc3cc(F)ccc3c2Cl)n1` is 160%. Turning to `CCC(C)S(=O)(=O)c1snnc1C` (centres undefined), the binding remaining, % of control amounted to 164%.

For `O=C(COC(=O)c1ccc(S(=O)(=O)N2CCOCC2)cc1)Nc1ccccc1OC(F)F`, the binding remaining, % of control stood at 20.5%. The figure for `COc1ccc(NC(=O)Cc2ccc(C)c(C)c2)cc1S(=O)(=O)N1CCCCC1` is 32.4%; for `COc1ccc(NS(=O)(=O)c2cc(NC(=O)C3CC3)ccc2N2CCCCC2)cc1` it is 49.3%; for `COc1ccc(C(=O)NNC(=O)CSc2nnnn2C)cc1` it is 181%. The figure for `C=CCN(c1ccc(Br)cc1C(=O)OC)S(C)(=O)=O` is 115%; for `CCOC(=O)c1c(N2C(=O)CC(Sc3ccccc3C(=O)O)C2=O)sc2c1CCCC2` (centres undefined) it is 41.4%. Under `CN1CCN(S(=O)(=O)c2cccc(C(=O)Nc3cc(C(F)(F)F)ccc3N3CCCCC3)c2)CC1` stands 51.4%. As to `CS(=O)(=O)c1cccc(-c2csc(N3CCC(C(N)=O)CC3)n2)c1`, the binding remaining, % of control worked out at 150%.

As for `CCOc1ccc(-c2csc(NNC3=NCCCCC3)n2)cc1`, the binding remaining, % of control turned out to be 156%. Under `Cc1c(C(=O)N(C)Cc2ccccc2)oc2ccc(S(=O)(=O)N3CCCC3)cc12` stands 120%; under `COc1ccc(N2CC(C(=O)N[C@@H](C)C(=O)NCc3ccccc3OC)CC2=O)cc1` (some centres undefined), 24.3%.

Take `NC(=O)CCS(=O)(=O)CCN1CCN(S(=O)(=O)c2ccc3c(c2)CCC3)CC1`: the binding remaining, % of control is 170%. On to `CCOc1ccc(C(=O)NNC(=O)CN2C(=O)C3CC=CCC3C2=O)cc1OC` (centres undefined), for which the binding remaining, % of control stood at 194%.

On to `O=C(Cc1cccc(NC(=O)C2CCCN(C(=O)C3CC3)C2)c1)Nc1cccc(C(=O)N2CCCC2)c1` (centres undefined), for which the binding remaining, % of control was 47.2%. With `CS(=O)(=O)NCc1ccccc1Br`, the binding remaining, % of control turned out to be 95.9%. The figure for `O=C(NC1CCCCCC1)C1CCN(S(=O)(=O)c2ccccc2)CC1` is 137%; for `O=C(Oc1ccc(C(=S)N2CCOCC2)cc1)c1ccc(F)cc1` it is 63.3%; for `COc1ccc(S(=O)(=O)N2CCCC2C(=O)Nc2ccc(C(C)=O)cc2)cc1` (centres undefined) it is 91.8%. As for `CCOC(=O)CSc1nnnn1-c1cc(OC)c(Cl)cc1OC`, the binding remaining, % of control was determined as 136%.

For the compound `COC(=O)c1ccc(OC(=O)CS(=O)c2ccccc2[N+](=O)[O-])cc1` (centres undefined), the binding remaining, % of control stood at 97.9%. The figure for `O=S(=O)(c1ccc(F)cc1)N1CCC(O)(c2ccc3c(c2)OCO3)CC1` is 108%; for `CCCNC(=O)c1nc2ncc(Br)cn2n1` it is 153%; for `COc1cccc(NC(=O)Nc2ccc3nc(C)c(C)nc3c2)c1` it is 129%. For the compound `Cc1ccc(S(=O)(=O)N2CCN(C(=O)CNC(=O)c3ccc(Cl)cc3)CC2)cc1`, the binding remaining, % of control came out at 219%. The figure for `COc1ccccc1NS(=O)(=O)c1ccc(C)c(NC(=O)c2ccc(S(=O)(=O)N3CCCCCC3)cc2)c1` is 134%; for `CCCNC(=O)CN1CCN(S(=O)(=O)c2ccc(Br)s2)CC1` it is 100%; for `COc1ccccc1NS(=O)(=O)c1cc(NC(=O)CNC(=O)c2cc(C)cc(C)c2)ccc1C` it is 40.9%.
